According to the supplement of paper PMC7411054:
Counter-ions that a name gives are not always drawn.

Tests used:
Conditions in all cases: treatment time: 24 h
[1] = system: A549-ACTB-RAB5A; test: lowest phenotypically active concentration; higher = less potent
How it was run: (§1)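 Fifteen gene-edited A549, HepG2 and WPMY1 reporter lines (BFP segmentation plus GFP and RFP/FusionRed markers) were treated at 0.3, 1, 3 or 9 µM for 24 h, four wells each, then imaged live. Live-cell features per well were normalised to DMSO control wells. Deviation required ≥3 of 4 wells beyond the 95th percentile of DMSO Euclidean distances, and reproducibility required median replicate Pearson correlation above the 95th percentile of non-replicates. Phenotypic activity needed both criteria.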

[2] = system: A549-GM130-SQSTM1; test: as above
How it was run: as §1

[3] = system: A549-ACTB-RAB5A; test: phenotypically active (imaging signature differs from DMSO and reproducible) at any of 0.3-9 uM (binary (1 = active, 0 = inactive)); higher = active
How it was run: as §1

[4] = system: A549-CANX-COX4; test: as above
How it was run: as §1

[5] = system: A549-GM130-SQSTM1; test: as above
How it was run: as §1

[6] = system: A549-TP53BP1-CLTA; test: as above
How it was run: as §1

[7] = system: A549-TUBA1B-RELA; test: as above
How it was run: as §1

[8] = system: HepG2-ACTB-RAB5A; test: as above
How it was run: as §1

[9] = system: HepG2-CANX-COX4; test: as above
How it was run: as §1

[10] = system: HepG2-GM130-SQSTM1; test: as above
How it was run: as §1

[11] = system: HepG2-TP53BP1-CLTA; test: as above
How it was run: as §1

[12] = system: HepG2-TUBA1B-RELA; test: as above
How it was run: as §1

[13] = system: WPMY1-ACTB-RAB5A; test: as above
How it was run: as §1

[14] = system: WPMY1-CANX-COX4; test: as above
How it was run: as §1

[15] = system: WPMY1-GM130-SQSTM1; test: as above
How it was run: as §1

[16] = system: WPMY1-TP53BP1-CLTA; test: as above
How it was run: as §1

[17] = system: WPMY1-TUBA1B-RELA; test: as above
How it was run: as §1

[18] = system: A549-TUBA1B-RELA; test: lowest phenotypically active concentration; higher = less potent
How it was run: as §1

[19] = system: HepG2-ACTB-RAB5A; test: as above
How it was run: as §1

[20] = system: WPMY1-GM130-SQSTM1; test: as above
How it was run: as §1

Row | Structure (SMILES) | lowest phenotypically active concentration [1] [µM] | lowest phenotypically active concentration [2] [µM] | phenotypically active [3] | phenotypically active [4] | phenotypically active [5] | phenotypically active [6] | phenotypically active [7] | phenotypically active [8] | phenotypically active [9] | phenotypically active [10] | phenotypically active [11] | phenotypically active [12] | phenotypically active [13] | phenotypically active [14] | phenotypically active [15] | phenotypically active [16] | phenotypically active [17] | lowest phenotypically active concentration [18] [µM] | lowest phenotypically active concentration [19] [µM] | lowest phenotypically active concentration [20] [µM]
1 | N#Cc1ccc2ncnc(NCCc3ccccc3)c2c1 [Senexin A] | 3 | 3 | 1 (active) | 0 (inactive) | 1 (active) | 0 (inactive) | 0 (inactive) | 0 (inactive) | 1 (active) | 0 (inactive) | 0 (inactive) | 0 (inactive) | 1 (active) | 1 (active) | 0 (inactive) | 0 (inactive) | 1 (active) | – | – | –
2 | CN1c2ccc([N+](=O)[O-])cc2N=C(c2ccc(C(=O)O)cc2)c2cc3c(cc21)C(C)(C)CCC3(C)C | 9 | 9 | 1 (active) | 0 (inactive) | 1 (active) | 0 (inactive) | 1 (active) | 0 (inactive) | 0 (inactive) | 0 (inactive) | 0 (inactive) | 1 (active) | 0 (inactive) | 0 (inactive) | 0 (inactive) | 0 (inactive) | 0 (inactive) | 9 | – | –
3 | O=C(CCCCCCC(=O)NO)NO | 9 | – | 1 (active) | 0 (inactive) | 0 (inactive) | 0 (inactive) | 0 (inactive) | 1 (active) | 0 (inactive) | 0 (inactive) | 0 (inactive) | 0 (inactive) | 0 (inactive) | 0 (inactive) | 0 (inactive) | 0 (inactive) | 0 (inactive) | – | 9 | –
4 | COc1cc2nccc(Oc3ccc(NC(=O)C4(C(=O)Nc5ccc(F)cc5)CC4)cc3)c2cc1OC | 3 | 3 | 1 (active) | 0 (inactive) | 1 (active) | 0 (inactive) | 1 (active) | 0 (inactive) | 0 (inactive) | 0 (inactive) | 0 (inactive) | 0 (inactive) | 1 (active) | 0 (inactive) | 0 (inactive) | 0 (inactive) | 0 (inactive) | ≤ 0.3 | – | –
5 | Nc1ncnc2c1c(-c1ccc(Oc3ccccc3)cc1)nn2C1CCCC1 | 9 | 9 | 1 (active) | 0 (inactive) | 1 (active) | 0 (inactive) | 1 (active) | 0 (inactive) | 0 (inactive) | 0 (inactive) | 0 (inactive) | 0 (inactive) | 0 (inactive) | 0 (inactive) | 0 (inactive) | 1 (active) | 0 (inactive) | 3 | – | –
6 | NC(=O)[C@@H](CCC(F)(F)F)N(Cc1ccc(-c2ncon2)cc1F)S(=O)(=O)c1ccc(Cl)cc1 [avagacestat] | 9 | – | 1 (active) | 0 (inactive) | 0 (inactive) | 0 (inactive) | 0 (inactive) | 1 (active) | 0 (inactive) | 0 (inactive) | 0 (inactive) | 0 (inactive) | 0 (inactive) | 0 (inactive) | 0 (inactive) | 0 (inactive) | 0 (inactive) | – | 9 | –
7 | Cc1ccc(S(=O)(=O)n2c(N)nc3ccccc32)cc1 | 9 | – | 1 (active) | 0 (inactive) | 0 (inactive) | 0 (inactive) | 0 (inactive) | 1 (active) | 0 (inactive) | 0 (inactive) | 0 (inactive) | 0 (inactive) | 0 (inactive) | 0 (inactive) | 0 (inactive) | 0 (inactive) | 0 (inactive) | – | 9 | –
8 | CC(C)(C)c1ccc(C(O)CCCN2CCC(C(O)(c3ccccc3)c3ccccc3)CC2)cc1 (stereo not given) [terfenadine] | 9 | 3 | 1 (active) | 0 (inactive) | 1 (active) | 0 (inactive) | 0 (inactive) | 1 (active) | 0 (inactive) | 0 (inactive) | 0 (inactive) | 1 (active) | 0 (inactive) | 0 (inactive) | 1 (active) | 0 (inactive) | 1 (active) | – | 3 | 3
9 | Nc1cc(N)c(N)cc1N [FAK Inhibitor 14] | 3 | 9 | 1 (active) | 0 (inactive) | 1 (active) | 0 (inactive) | 1 (active) | 0 (inactive) | 0 (inactive) | 0 (inactive) | 1 (active) | 1 (active) | 1 (active) | 1 (active) | 1 (active) | 1 (active) | 1 (active) | 3 | – | 3
10 | O=C(Nc1ccc(CN2CCOCC2)cc1)c1ccc(-c2cccc(Cl)c2)o1 | 9 | – | 1 (active) | 0 (inactive) | 0 (inactive) | 0 (inactive) | 1 (active) | 0 (inactive) | 0 (inactive) | 0 (inactive) | 0 (inactive) | 1 (active) | 0 (inactive) | 0 (inactive) | 0 (inactive) | 0 (inactive) | 0 (inactive) | 9 | – | –
11 | CC1CNCCN1S(=O)(=O)c1cccc2cnccc12 (stereo not given) [H-7 dihydrochloride] | 9 | 9 | 1 (active) | 0 (inactive) | 1 (active) | 0 (inactive) | 0 (inactive) | 0 (inactive) | 1 (active) | 1 (active) | 0 (inactive) | 1 (active) | 1 (active) | 1 (active) | 1 (active) | 0 (inactive) | 1 (active) | – | – | 9
